The source of these data is PubChem BioAssay AID799 (SRMLSC, 2007).

Among all 140,000 compounds or so, about 840 (0.6%) were called active. The entries come from a sample that favours actives as a whole. A number with no mark means an inactive call.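 Rule for the calls: active = viability gain under doxorubicin at or above a set limit, the compound median plus 3 SD (cut at about 4.7% in these data); inactive = the rest.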

The nature of this assay: protection of MRP-1-high cells against doxorubicin toxicity – H69AR cells, CellTiter-Glo, MRP-1 activator project, primary screen (AID 799).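 Note: MRP-1 overexpressing cells given doxorubicin 25 µM after compound pretreatment; 18-22 h compound pretreatment then 72 h with doxorubicin before readout; 0% = doxorubicin-only wells and 100% = vehicle-treated cells without doxorubicin.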 The settings on record: viability rescue, at 10 µM, stronger effect = higher value.
Turning to `Cc1cccc(-n2ncc3c(N4CCc5ccccc54)ncnc32)c1`, the viability increase was -0.96%.
The result for `CCn1c(NC(=O)c2nn(C)cc2Br)nc2ccccc21` reads -2.46%; that for `COc1ccc2nc(NC(=O)[C@@H]3CCCN3C(=O)c3cccs3)sc2c1`, -1.42%.
In the case of `O=C(N/N=C/c1ccc(Br)o1)c1cncc(Br)c1` it was -1.78%; in that of `CCOc1ccc(OCC)c(-c2c(=O)n(OCc3ccc(Cl)cc3)c3ccccc3[n+]2[O-])c1`, 7.22% (active).
As to `C=CCNc1nc(C)nc(OC)n1`, the viability increase is 0.38%.
With `CCN(CC(=O)NCCc1ccccc1)S(=O)(=O)c1ccc(C)cc1`, the viability increase was -2.77%.
Regarding `C/C(=N\NC(=S)NCc1ccccc1)c1ccc(Cl)cc1`, the viability increase is -2.64%.
In the case of `Cc1ccc(OCC(=O)OC(C)CN(C)Cc2ccccc2)cc1` (stereo unspecified) it was -1.74%.
Turning to `Cc1cccc(C)c1NC(=O)CSc1ccc([N+](=O)[O-])cn1`, the viability increase is -2.01%.
In the case of `COc1nc(N(C)C)nc(N2CC(=O)N(CCNS(=O)(=O)c3ccc(C)cc3)C2=N)n1` it was -2.66%; in that of `O=C(CSCc1ccc(Cl)cc1)N1CCN(Cc2ccc3c(c2)OCO3)CC1`, 5.45% (active); in that of `CNC(=O)NC(=O)C(OC(=O)c1cccc(S(=O)(=O)N2CCCCC2)c1)c1ccccc1` (stereo unspecified), -2.3%.
With `C/C(=N/NC(=S)Nc1ccccc1)c1ccc2c(c1)OCO2`, the viability increase was 7.99% (active).
In the case of `Cc1cc(C(=O)OCC(=O)c2c(N)n(C)c(=O)n(C)c2=O)c(C)o1` it was -2.26%; in that of `Cn1nccc1CNC(=O)c1ccnn1C`, 10.8% (active).
For `O=C1[C@@H]2C(Cc3ccc(O)cc3)NC3(C(=O)Nc4ccc(F)cc43)[C@@H]2C(=O)N1c1ccc(F)cc1` (stereo partly specified), the viability increase was 5.18% (active).
The result for `COc1cccc(C2SCC(=O)N2c2cccc(C)c2)c1OC` (stereo unspecified) reads -1.69%; that for `Cc1c(Cl)cccc1NC(=S)NCc1ccc2c(c1)OCO2`, -4.04%; that for `FC(F)(F)c1cc(-c2ccco2)nc(NCc2ccc(Cl)cc2)n1`, -0.53%.
The result for `O=C(Cc1ccccc1)Nc1cccc(C(=O)N/N=C/c2ccco2)c1` reads -0.32%; that for `Cc1ccccc1NC(=O)CNc1ccccc1N1CCCCC1`, -3.04%.
Turning to `Cc1ccc2nc(SCc3cn4c(C)cc(C)nc4n3)[nH]c2c1`, the viability increase is 0%.
The result for `CCC(=O)Nc1ccc(C(=O)Nc2cccc(OC)c2)cc1` reads -2.62%; that for `Cc1ccc(NC(=S)NCc2ccccc2Cl)c(C)c1`, -3.43%.
With `CCn1c(SCC(=O)Nc2ccc(C)cc2)nc2nc3c(cc2c1=O)CCCC3`, the viability increase was 0.07%.
Turning to `COc1ccc(CC(=O)N2N=C(C)CC2(O)C(F)(F)F)cc1` (stereo unspecified), the viability increase was -0.45%.
In the case of `COc1ccc(C)cc1NC(=O)CSc1ccc(Cl)cc1` it was -1.28%.
`O=S(=O)(Nc1ccc(Oc2ncccn2)c(Cl)c1)c1ccc(F)cc1`: the viability increase is -2.28%.
The result for `Cc1cccc(OCc2ccc(C(=O)Nc3ccc(F)cc3)cc2)c1` reads 4.9% (active); that for `CC(C)(C)C1CCC(OC(=O)CCC(=O)Nc2ccccc2)CC1` (stereo unspecified), 3.57%.
The result for `Cc1ccc(S(=O)(=O)N(Cc2ccc(Cl)cc2)c2ccccc2C(=O)NCc2cccnc2)cc1` reads -2.38%; that for `Cc1scc(C(=O)NNC(=S)NCC(C)C)c1C`, 0.83%.
`O=C1NC(=Nc2ccc(Cl)cc2)SC1Cc1cccc(Cl)c1Cl` (stereo unspecified): the viability increase was 6.35% (active).
As for `O=C(c1ccco1)N1CCN=C1SCc1cccc(Cl)c1`, the viability increase was 1.42%.
For `COc1ccc(C)cc1NC(=O)CCC(=O)Nc1nnc(C(F)(F)F)s1`, the viability increase is 1.24%.
Regarding `Cc1cc(/C=C2/NC(=O)NC2=O)c(C)n1-c1cccnc1`, the viability increase is -1.48%.
The result for `CC(C)(C)NC(=O)c1cccc(NC(=O)Cc2ccc(Br)cc2)c1` reads 5.31% (active); that for `CC(=O)NC1C(OCc2ccccc2)OC(COC(C)=O)C(OC(C)=O)C1OC(C)=O` (stereo unspecified), -1.54%; that for `Cc1c(C2=CCN(S(=O)(=O)c3ccc(Cl)cc3)CC2)c2ccccc2n1C`, -0.07%.
The result for `Cn1cc(C(=O)NCc2ccccc2F)cn1` reads -0.72%.
For `CC(C)(C)NC(=O)COC(=O)c1cc(Br)ccc1Cl`, the viability increase was 1.61%.
On to `O=C(N/N=C\c1ccc(-c2ccc(Cl)c(Cl)c2)o1)C(=O)N1CCCC1`, for which the viability increase was 1.06%.
`COCc1c(C(=O)N/N=C/C2CC=CCC2)nnn1-c1nonc1N` (stereo unspecified): the viability increase was -1.34%.
With `Cc1ccccc1NC(=O)c1ccccc1NS(=O)(=O)c1cccc2cccnc12`, the viability increase was -3.17%.
Regarding `c1ccc2c(CSCc3nc4ccccc4[nH]3)cccc2c1`, the viability increase was -0.17%.
For `Cc1cc(C)cc(C(=O)N2CCN=C2SCc2ccc([N+](=O)[O-])cc2)c1`, the viability increase is -4.17%.
The result for `Cc1ccc(S(=O)(=O)Nc2ccc3ncccc3c2)cc1` reads 5.23% (active); that for `CSCCC1NC2(C(=O)Nc3ccc(Cl)cc32)[C@@H]2C(=O)N(C3CCCC3)C(=O)[C@H]12` (stereo partly specified), -3.72%; that for `Cc1cccc2cc(CN(Cc3cccs3)C(c3nnnn3C3CCCC3)C(C)C)c(=O)[nH]c12` (stereo unspecified), -3.53%.
For the compound `CCC(=O)N1CCN=C1SCc1ccc(F)cc1`, the viability increase was 5.28% (active).
In the case of `Cc1cccc(NC(=O)CSc2nc3c(c(=O)[nH]2)CCCC3)c1C` it was -0.17%; in that of `CCCCOc1ccc(C(=O)N/C(=C/C=C/c2ccccc2)C(=O)N2CCOCC2)cc1`, -4.14%; in that of `Cc1ccc(NC(=O)c2cccs2)cc1S(=O)(=O)N(C)C`, -1.25%.
The result for `Cc1ccc(Oc2cc(NC(=O)CCCn3nc(C)c([N+](=O)[O-])c3C)cc([N+](=O)[O-])c2)cc1` reads -2.6%.
The result for `Cc1cc(C(=O)N/N=C/c2cc([N+](=O)[O-])cc(C)c2O)n[nH]1` reads 5.47% (active); that for `Cc1noc(C)c1C(=O)OCC(=O)/C=C1\N(C)c2ccccc2C1(C)C`, -1.22%; that for `O=C(NCc1ccco1)C1CCCN(S(=O)(=O)c2ccccc2)C1` (stereo unspecified), 0.35%.
Turning to `NC(=O)COc1ccc2c3c(c(=O)oc2c1)CCCCC3`, the viability increase is -0.34%.
On to `Cc1nnnn1/C(=C\c1ccccc1)C(=O)OCC(=O)N1CC2(C)CC1CC(C)(C)C2` (stereo unspecified), for which the viability increase is -4.97%.
Regarding `CN(C(=O)c1c(Cl)cnn1C)C12CC3CC(CC(C3)C1)C2`, the viability increase was -1.48%.
